Here are results for 40 molecules from PubChem BioAssay (NCI).

This is part of a sample that, as a whole, favours compounds with a hit. Of some 79,000 tested, about 15% had one in any assay. A number with no mark means an inactive call. Activity calls are given as the source filed them. Cut-off read from the data, not from the text of the source: active = growth inhibition above about 70%; inactive = the rest.

This experiment in a line: NCI Yeast Anticancer Drug Screen. Data for the cln2 rad14 strain (AID 165).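 Note: 0% = growth equal to vehicle treated cultures.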 The conditions noted are these: S. cerevisiae cln2 rad14 strain, at 50.0 µM, hits give high values. The essentials:
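Strain: cln2 rad14 yeast, altered in cell cycle control and DNA damage repair. Read-out: growth inhibition vs vehicle.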
Regarding `CCC(c1ccccc1)N1C(=O)c2ccccc2S1(=O)=O` (stereo not given), the growth inhibition was -19.6%. The value for `Cc1ccc2cc3ccccc3c(-c3ccccc3)c2c1` was 37%; that for `CC(=O)Oc1ccc(C)cc1C(C)(C)C` was 28.7%. The value for `CCCCCCCCCCC[N+](C)(C)CCCCCC[N+](C)(C)CCCCCCCCCCC` was 90.3% (active); that for `CCN(CC)CCCNc1nc(NCCCN(CC)CC)c2nc(-c3ccccc3)c(-c3ccccc3)nc2n1` was 77.4% (active).

As to `O=[N+]([O-])c1cnc(Sc2cncc[n+]2[O-])s1`, the growth inhibition is 99.3% (active). `O=c1[nH]c(=O)c2cc([N+](=O)[O-])cc([N+](=O)[O-])c2[nH]1`: the growth inhibition is 25.7%. The value for `O=C(NC(=O)C(F)(F)F)Nc1ccc(Cl)cc1` was 57.1%. Take `O=[N+]([O-])c1ccc(S)c(Cl)c1`: the growth inhibition was 52.6%. The value for `CS(=O)(=O)n1c(C(O)c2ccccc2)nc2ccccc21` (stereo not given) was 27.8%. With `O=C(NCc1ccccc1)C1C(=O)N(Cc2ccccc2)C(=O)/C1=N/O` (stereo not given), the growth inhibition is -22.5%. For `C[n+]1c(/C=C/c2ccccc2Cl)sc2ccccc21` the value was 98.5% (active).

As for `CC(=O)c1ccc(Cl)c(N=Cc2cc(Br)ccc2O)c1`, the growth inhibition is 24.4%. For `O=C(c1ccc(Cl)cc1)c1ccc([N+](=O)[O-])cc1` the value was -2.2%; for `Nc1ccc2c(c1)[nH]c(=O)c1cc(Cl)c(Cl)cc12`, 13.1%; for `COc1ccc(C2CC(c3c(O)ccc4ccccc34)=NN2)cc1OC` (stereo not given), 90.2% (active). With `CC[N+]1(C)CCC(O)(c2ccc(Cl)c(Cl)c2)C(C(=O)c2ccc(Cl)c(Cl)c2)C1` (stereo not given), the growth inhibition is 99.5% (active). For `Nc1nc(Cl)cc(NCC2(CO)CC(CCCc3ccccc3)C2)n1` (stereo not given) the value was -1.55%; for `Nc1nc(-c2cc3cc(Cl)ccc3o2)cs1`, 15.8%. `O=C(N(c1ccc(Cl)cc1)c1ccc(Cl)cc1)C(Cl)(Cl)Cl`: the growth inhibition is -7.95%. With `NC(CSSCC(N)C(=O)Nc1ccc2ccccc2c1)C(=O)Nc1ccc2ccccc2c1` (stereo not given), the growth inhibition was 90.3% (active). Take `O=C/C=C/c1cc([N+](=O)[O-])ccc1Cl`: the growth inhibition is 46.1%.

As for `COc1cc(C(c2cc3c(cc2OC(C)=O)OCO3)C(C(C)=O)C(C)=O)cc(OC)c1OC(C)=O` (stereo not given), the growth inhibition was -16.4%. For `CCCCc1ccc(Nc2nc(N)c3[nH]cnc3n2)cc1` the value was 16.7%; for `O=C(O)/C=C/C(=O)Nc1cccc2ccccc12`, 2.25%; for `Cc1cc(O)c(C(=O)/C=C/c2ccnc3ccccc23)c(=O)o1`, -13.4%. For `ONC1=Nc2ccccc2OCc2cc(Br)c(Br)cc2COc2ccccc2N=C1NO` the value was 89.4% (active); for `NNC(=O)c1ccc(N)cc1O`, 75.1% (active); for `O=C(N/C(=C\c1ccc2c(c1)OCO2)c1nc2ccccc2s1)c1ccccc1`, 96.8% (active). As to `CC1=NN(C(=O)c2ccncc2)C(=O)C1N=Nc1ccc(C)c([N+](=O)[O-])c1` (stereo not given), the growth inhibition was -14.6%. As to `COc1ccc2nc3cc(Cl)ccc3c(Nc3nccs3)c2c1`, the growth inhibition is 58.5%. For `S=C(S)NCCN1CCNCC1` the value was 73.8% (active); for `ClCc1nc2ccccc2c2ccccc12`, -28.2%. The value for `ClC1=C(Cl)C(Cl)(C(Cl)(Cl)Cl)C(Cl)=C1Cl` was 99.4% (active). For `FC(F)(F)COP1(OCC(F)(F)F)=NP(OCC(F)(F)F)(OCC(F)(F)F)=NP(c2ccccc2)(c2ccccc2)=N1` the value was 2.45%; for `CC(C)c1c(P(=O)(c2ccccc2)c2ccccc2)n(C)c2ccccc12`, 85.5% (active); for `CN(CCC1CCCCC1)CCC1CCCCC1`, 77.6% (active). As to `Cc1nc(Cl)nc(N)c1[N+](=O)[O-]`, the growth inhibition was 10.8%. Regarding `Nc1ccc2[nH]c3ccccc3c2c1`, the growth inhibition is -38%. For `COc1ccc(NC(=O)CSC(N)=O)cc1` the value was 21.9%.
